# From PubChem BioAssay AID686978 (National Center for Advancing Translational Sciences (NCATS), 2013)
# Several values for one entry are separate records, joined by “and”; a condition that tells them apart may be missing. Equal values may be shown once. The campaign covered roughly 420,000 compounds. About 64,000 (15%) were called active. Another 27% or so got no clear call; they are omitted. Calls follow the shape of the dose curve; as a rule, active = well fitted inhibition curve with a large enough effect; inconclusive = small, poorly fitted or top-dose-only effect; inactive = flat fitted curve, though single readings scatter. Not all results are given here. Entries that show only a call come without a potency. Where a structure was tested more than once in an assay, its records may differ in their call.
# Test: qHTS for Inhibitors of human tyrosyl-DNA phosphodiesterase 1 (TDP1): qHTS in cells in absence of CPT; also: nearly all actives have a fitted effect of over 55% in size
# Conditions: DT40 Tdp1-/- hTDP1 cells, no CPT, ATP luminescence, 48 h; activity change, negative = growth inhibition: at 46.2 µM (top of the series)
# Summary of the method: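 No-CPT arm: Tdp1-/-;hTDP1 DT40 cells (400/well) plus compounds, incubated ≥48 hr at 37 °C. Readout CellTiter-Glo luminescence.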
# Potency is read from the fitted curve at half-maximal effect.
row,Compound,Potency
1,COc1ccccc1C(=O)NCCC(=O)N(C)Cc1cccnc1,inactive
2,COc1ccc(-c2nonc2NC(=O)c2oc3ccc(F)cc3c2C)cc1OC,inactive
3,CN1C(=O)C(CC(N)=O)N(NC(=O)c2ccc(Cl)cc2)C1=S (configuration not stated),inactive
4,O=C(COC(=O)c1ccccc1F)Nc1cc(S(=O)(=O)N2CCOCC2)ccc1N1CCCC1,inactive
5,C/C(COc1ccccc1)=N\NC(=O)c1nnn(-c2nonc2N)c1-c1ccc(C)cc1,inactive
6,COc1ccc(S(=O)(=O)N(C)CC(=O)N2CCCC2)cc1,inactive
7,CC(=O)c1cccc(NC(=S)N2CCN(S(C)(=O)=O)CC2)c1,inactive
8,Cc1ccc(S(=O)(=O)CCC(=O)OCC(=O)NCCc2ccc(S(N)(=O)=O)cc2)cc1,inactive
9,COc1ccc(CCNC(=O)C(=O)NCc2ccccc2C)cc1OC,inactive
10,CC(Nc1ccc([N+](=O)[O-])cc1[N+](=O)[O-])c1ccccc1 (configuration not stated),20.6 µM (active)
11,O=C(O)c1ccc(NC(=O)c2cccs2)cc1,inactive
12,COc1ccc(-n2nc3c(c2NC(=O)Cc2cccc(C)c2)CS(=O)C3)cc1 (configuration not stated),inactive
13,CCc1ccccc1OCCSc1nc(-c2cccs2)nc2cc(=O)[nH]n12,inactive
14,CC(C)=C1C2CCC1C1C(=O)N(NC(=O)c3ccco3)C(=O)C21 (configuration not stated),inactive
15,Fc1cc(F)c2nc(N3CCOCC3)sc2c1,inactive
16,O=C(O)c1cc2c(cc1NC(=O)c1c(F)cccc1Cl)OCCCO2,inactive
17,CCOC(=O)c1ccc(-n2c(C)nc3c(cnn3-c3ccccc3C)c2=O)cc1,inactive
18,O=C(CCc1ccccc1F)N1CCN(c2ccccc2)CC1,inactive
19,COc1ccc(C2=NN(C(C)=O)C(c3ccccc3)C2)cc1 (configuration not stated),inactive
20,COc1cccc(CN2CCC3(CC2)c2ccccc2[C@@H](NC(=O)c2ccccc2OC)[C@@H]3O)c1,16.4 µM (active)
21,Cn1c(SCC(=O)N2CCOCC2)nnc1-c1ccc2ncccc2c1,inactive
22,COC(=O)c1ccc(NC(=O)CCc2c(C)nc3c(c(C)nn3-c3ccc(C)cc3)c2C)cc1,6.51 µM (active)
23,NC(Cc1ccccc1)c1csc(Nc2cc(Oc3ccccc3)ncn2)n1 (configuration not stated),16.4 µM (active)
24,CSCCC(NS(=O)(=O)c1ccc2c(c1)oc(=O)n2C)C(=O)NCc1ccccc1 (configuration not stated),inactive
25,O=C1Nc2c(Br)cc(Br)cc2C1(O)N1CCOCC1 (configuration not stated),3.66 µM (active)
26,CCC(C)N(C(=O)COC(=O)C1C(C(=O)OC)=C(C)NC(C)=C1C(=O)OC)C1CCS(=O)(=O)C1 (configuration not stated),inactive

row,Compound,Potency
1,Nc1nnnn1/N=C/c1cccs1,inactive
2,COc1ccc(-c2nnc(SCC(=O)Nc3cccnc3Cl)n2C)cc1,inactive
3,N#C/C(=C\C1=C(N2CCOCC2)C(=C\c2ccccc2)/CC1)C(=O)Nc1ccccc1F,14.6 µM (active)
4,CCc1nc(-c2cc(S(=O)(=O)N3CCN(c4ccc(OC)cc4)CC3)ccc2OC)no1,inactive
5,Cc1nc(CNS(=O)(=O)c2cccnc2)cs1,inactive
6,O=C(NC(=O)N1CCOCC1)c1ccccc1,inactive
7,N#Cc1c(-c2ccc(Cl)cc2)c2c([nH]c1=S)CCCC2,inactive
8,C/C=C/C=C/C(=O)O,inactive
9,Cc1oc(C(N)=O)cc1COc1ccc(C(N)=O)cc1,inactive
10,N/C(=N/O)c1cccn1Cc1ccccc1[N+](=O)[O-],inactive
11,CCCn1c(N)c(C(=O)CSc2nnc(-c3cccnc3)n2-c2ccc(C)cc2C)c(=O)[nH]c1=O,inactive
12,Cc1ccc(NC(=O)CN(C)C(=O)Cn2nnc(-c3ccccc3)n2)cc1,inactive
13,Cc1cccc(NS(=O)(=O)c2ccc([N+](=O)[O-])cc2)n1,inactive
14,CCc1ccc(C2CC(=O)c3c([nH]c(C(=O)OCc4ccc(C)cc4)c3C)C2)cc1 (configuration not stated),7.31 µM (active)
15,Cc1ccc2nc(S(=O)(=O)O)[nH]c2c1,inactive
16,Cc1[nH]c(=O)c(C(=O)/C=C/c2ccccc2)c2c1CCCC2,5.8 µM (active)
17,O=[N+]([O-])c1ccc(C=NN=Cc2ccc([N+](=O)[O-])cc2)cc1,inactive
18,COc1ccc(C2CC(=O)Nc3cc(C)c(C)cc32)c(OC)c1OC (configuration not stated),20.6 µM (active)
19,Cc1nc2ccc(S(=O)(=O)NC(C(=O)N3CCCCCC3)C(C)C)cc2s1 (configuration not stated),inactive
20,Cc1c(C(=O)N(Cc2ccccc2)Cc2cccnc2)cnn1-c1ccc(F)cc1,inactive
21,CCCC(=O)N1CCC1(C)C(=O)NCc1ccc(SC)cc1 (configuration not stated),inactive
22,O=C(O)c1n[nH]nc1-c1ccccc1,inactive
23,CC1(NC(=O)CCS(=O)(=O)c2ccc(Cl)cc2)CCS(=O)(=O)C1 (configuration not stated),inactive
24,COc1ccc(Cl)cc1NS(=O)(=O)c1cccc(C(=O)NC2CCC(O)CC2)c1 (configuration not stated),inactive
25,CC(C)C(=O)Nc1c2c(nn1-c1ccccc1)CSC2,inactive
26,COC(=O)C1=C(C)Nc2ncnn2C1c1ccco1 (configuration not stated),inactive

row,Compound,Potency
1,CCCSc1nc2c(c(=O)n(C)c(=O)n2C)n1Cc1ccc(C)cc1,16.4 µM (active)
2,O=C1c2ccccc2C(O)N1Cc1ccccc1Cl (configuration not stated),inactive
3,CCOC(=O)CNC(=O)CSc1ncccc1-c1nc2ccccc2[nH]1,inactive
4,CC(C)Oc1ccc(Cc2n[nH]c(=S)n2Cc2ccccc2)cc1Cl,inactive
5,O=C(NCCc1ccc(C(F)(F)F)cc1)c1ccc2c(c1)OCO2,inactive
6,COc1cc([N+](=O)[O-])ccc1NC(=O)COC(=O)CCOc1ccc(C)cc1,6.51 µM (active)
7,COc1ccc2sc(-c3ccc(N(C)C)cc3)c(-c3ccc4cc[nH]c4c3)c2c1,inactive
8,O=C(NCCO)c1cccc(-c2cccc3nccn23)c1,inactive
9,O=C1NCC(Nc2ccccc2)C(=O)N1 (configuration not stated),inactive
10,COc1cccc(Cn2c(=O)cnc3cncnc32)c1,0.731 µM (active)
11,O=C(CSc1nn(-c2ccc(F)cc2)c(=S)s1)NC1CCS(=O)(=O)C1 (configuration not stated),inactive
12,COc1ccc(CNc2ncncc2-c2ccccc2OC)c(OC)c1,inactive
13,O=C(CCNc1n[nH]c(=O)[nH]c1=O)N/N=C\c1ccc(Br)cc1,inactive
14,O=C(O)CCC(=O)N(Cc1cccs1)Cc1cccs1,inactive
15,Cc1nc(Nc2ccccc2F)c2nnn(Cc3ccccc3Cl)c2n1,inactive
16,CCOC(=O)C1CCN(C(=O)C2(NC(=O)Nc3cccc(F)c3)CCCCC2)CC1,inactive
17,CCOC(=O)c1[nH]c2c(c1C)C(=O)CC(c1ccc(N(C)C)cc1)C2 (configuration not stated),13 µM (active)
18,CCOC(=O)CSc1nc2ccc(C)cc2[nH]1,inactive
19,O=C(OCCN1CCOCC1)C1(c2ccccc2)CCCCC1,inactive and 26.6 µM (active)
20,COc1cc(C(=O)NC2CCN(C)CC2)ccc1Nc1ncc2c(n1)N(C1CCC(O)CC1)CCC(=O)N2C (configuration not stated),16.4 µM (active)
21,O=C(N/N=C/c1ccco1)c1ccc(C(=O)N/N=C/c2ccco2)o1,inactive
22,COc1ccc(N2C(=O)c3ccccc3NC2c2ccc(OC)c(CN3CCOCC3)c2)cc1 (configuration not stated),inactive
23,CS(=O)(=O)c1cccc(-c2ccc3nncn3c2)c1,inactive
24,CN/C(=C\[N+](=O)[O-])NCCSCc1csc(CN(C)C)n1,inactive
25,CC(=O)N1c2ccc(S(=O)(=O)N3CCC(C(=O)NCc4ccc(F)cc4)CC3)cc2CC1C (configuration not stated),inactive
26,COc1ccc2[nH]c3c(=O)n(Cc4ccco4)cnc3c2c1,inactive

row,Compound,Potency
1,O=C(NCc1ccccn1)c1cc(Br)ccc1Cl,inactive
2,O=c1[nH]c2cccnc2n1-c1ccc([N+](=O)[O-])cc1,inactive
3,CC(=O)OCc1cc(=O)n(C)c(=O)n1C,inactive
4,Cc1ccc(OCC(=O)N/N=C/c2ccncc2)cc1,inactive
5,CC(C(=O)N(C)CC(=O)Nc1ccccc1C(F)(F)F)N1C(=O)c2ccccc2C1=O (configuration not stated),inactive
6,COc1ccccc1OCCOc1ccc(/C=N/n2cnnc2)cc1,inactive
7,CCCCNC(=O)C1CCC(CNS(=O)(=O)c2ccc(NC(C)=O)cc2)CC1 (configuration not stated),inactive
8,COc1ccc(C(=O)Nc2nc(-c3ccc(S(=O)(=O)N4CCOCC4)cc3)cs2)cc1,20.6 µM (active)
9,Cc1nnc(SCCCn2c(N3CCCCC3)nc3c2c(=O)[nH]c(=O)n3C)s1,inactive
10,O=C(NNc1nc(N2CCCC2)nc(N2CCCC2)n1)c1ccccc1,inactive
11,Cc1ccc(C)c(OCC(=O)Nc2sc3c(c2C#N)CCCC3)c1C,9.2 µM (active)
12,COc1ccccc1-n1nnnc1S(=O)(=O)Cc1ccc(Cl)cc1,6.51 µM (active)
13,COc1ccc(CCNC(=O)c2cc(-c3ccc4c(c3)OCO4)on2)cc1OC,inactive
14,CN(Cc1ccc(F)cc1)C(=O)CN1C(=O)c2ccccc2S1(=O)=O,inactive
15,COc1ccc(C(=O)Nc2ccc3c(c2)OCO3)cc1OC,inactive
16,Cc1cccc(C(=O)OCC(=O)Nc2sccc2C(N)=O)c1C,inactive
17,COc1ccc(C(C(=O)NCc2ccccc2)N(Cc2cccs2)C(=O)c2cnccn2)cc1 (configuration not stated),16.4 µM (active)
18,O=C(NCCS(=O)(=O)N1CCN(c2ccccc2)CC1)c1ccco1,inactive
19,O=C(OCC(=O)N1CCN(C(=O)c2ccco2)CC1)c1c(Cl)cccc1Cl,inactive
20,CN(C)S(=O)(=O)c1ccc(N2CCCC2)c(C(=O)NCc2ccccc2)c1,inactive
21,Cc1cc(C)cc(NC(=O)NC2CCCCCCC2)c1,inactive
22,COc1ccc(COCCN2CCN(S(=O)(=O)c3ccccc3)CCC2=O)cc1,inactive
23,CC(C=Cc1ccccc1)=NNS(=O)(=O)c1ccc([N+](=O)[O-])cc1,inactive
24,NS(=O)(=O)c1cc(C(=O)OCC(=O)NNC(=O)c2ccccc2)ccc1Cl,inactive
